Data from PubChem BioAssay (NCI).
Compounds without any hit were thinned out: in the full panel of roughly 83,000, 20% have a hit.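 Results are percent growth after 48 hours of single-concentration exposure. 100 means growth as in untreated cells, lower positive values show inhibition; negative values down to -100 show cell death.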 Values without a mark were called inactive. Active and inactive are the calls of the source. How the source made its calls: active means growth percent below 10; inactive means the rest.

What was measured:
Assay in all cases: NCI-60 one-dose screen, 48 h (100 = growth as untreated, 0 = no growth, -100 = all killed)
Settings in all cases: 10 µM unless noted
NCI-H23 lung = system: NCI-H23 lung
NCI-H226 lung = system: NCI-H226 lung
NCI-H322M lung = system: NCI-H322M lung
HOP-62 NSCLC = system: HOP-62 NSCLC
NCI-H460 lung = system: NCI-H460 lung
HOP-92 NSCLC = system: HOP-92 NSCLC
NCI-H522 lung = system: NCI-H522 lung
A549/ATCC NSCLC = system: A549/ATCC NSCLC
786-0 renal = system: 786-0 renal
COLO 205 colon = system: COLO 205 colon
DU-145 prostate = system: DU-145 prostate
K-562 leukemia = system: K-562 leukemia
MALME-3M melanoma = system: MALME-3M melanoma
MDA-MB-231 breast = system: MDA-MB-231 breast
RXF 393 renal = system: RXF 393 renal
SF-268 CNS = system: SF-268 CNS
SF-295 CNS = system: SF-295 CNS
SF-539 CNS = system: SF-539 CNS
UACC-257 melanoma = system: UACC-257 melanoma
M14 melanoma = system: M14 melanoma

Compound	growth (NCI-H23 lung)	growth (NCI-H226 lung)	growth (NCI-H322M lung)	growth (HOP-62 NSCLC)	growth (NCI-H460 lung)	growth (HOP-92 NSCLC)	growth (NCI-H522 lung)	growth (A549/ATCC NSCLC)	growth (786-0 renal)	growth (COLO 205 colon)	growth (DU-145 prostate)	growth (K-562 leukemia)	growth (MALME-3M melanoma)	growth (MDA-MB-231 breast)	growth (RXF 393 renal)	growth (SF-268 CNS)	growth (SF-295 CNS)	growth (SF-539 CNS)	growth (UACC-257 melanoma)	growth (M14 melanoma)
COc1cc2c(c(O)c1Br)C(=O)c1c(O)cc(C[C@H](C)O)cc1[C@H]2[C@H]1c2cc(C[C@H](C)O)cc(O)c2C(=O)c2c1cc(OC)c(Br)c2O	6.19% (active)	14.3%	17.2%	16.5%	0.308% (active)	-21.3% (active)	2.22% (active)	11.1%	10.4%	-35.3% (active)	24.5%	5.05% (active)	-26.8% (active)	-58.1% (active)	21.1%	19.4%	-21.4% (active)	-23.8% (active)	-2.79% (active)	16.5%
CCOC(=O)c1ccc2c(c1)ncn2-c1ccc(NC(=O)Nc2cccc(C)c2)cc1	78.5%	93.8%	87.9%	81.8%	102%	117%	61.3%	103%	79.2%	74.3%	71.9%	18%	96.2%	52.5%	84.5%	95.4%	57.6%	49.2%	94%	64.5%
O=C1OC(Cc2ccccc2)C1c1ccccc1 (stereo not given)	106%	102%	110%	104%	107%	104%	89.7%	95.9%	102%	109%	110%	108%	106%	102%	120%	97.9%	98.2%	102%	93.9%	104%
Cc1ccc(-c2[nH][nH]c(=O)c2-c2nc3ccccc3s2)cc1	96.2%	95.1%	105%	99.2%	105%	105%	89.2%	107%	101%	106%	111%	100%	96.5%	99.1%	101%	103%	101%	100%	104%	98.1%
Cn1cc(CC2CC(=O)N(c3ccccc3)C2=O)sc1=NC(=O)c1ccccc1 (stereo not given)	95.8%	97.5%	92.5%	92.9%	106%	85.1%	92.8%	101%	94.4%	111%	103%	104%	89.9%	111%	92.2%	96.2%	102%	99.8%	98%	90.9%
Cc1cccc(NC(=O)Nc2ccc(-n3cnc4cc(-c5ccc(O)cc5)ccc43)cc2)c1	27.7%	62.6%	69.8%	39.3%	9.07% (active)	81.1%	6.16% (active)	24.9%	36.2%	69.1%	33.9%	14.2%	28.4%	47.3%	58.4%	42.3%	18.4%	29.1%	32.3%	21.4%
N#Cc1cccc(-c2ccc3c(c2)NC(=O)/C3=C\c2ccc[nH]2)c1	34.2%	41.6%	45.5%	62.7%	22.4%	56.7%	28.7%	86.5%	74.5%	3.47% (active)	92.8%	18.8%	51.6%	33.5%	73.3%	95.6%	78.7%	71.8%	67.6%	56.4%
O=C(CCN1CCCC1)Nc1ccc2c(NCCc3ccccc3)c3ccccc3nc2c1	-40.2% (active)	-19.8% (active)	-19% (active)	-9.1% (active)	-64.8% (active)	-14.5% (active)	-33.4% (active)	-5.65% (active)	-12.4% (active)	-37.5% (active)	-23.3% (active)	-17.1% (active)	-92.6% (active)	-32.5% (active)	-47.9% (active)	-55% (active)	-2.88% (active)	-67.2% (active)	-8.54% (active)	-61.8% (active)
CC(Sc1nc2sc3c(c2c(=O)n1-c1ccc(Cl)cc1)CCCC3)C(=O)Nc1nc(-c2ccc(Br)cc2)cs1 (stereo not given)	95.3%	94.3%	95.8%	91.5%	104%	110%	82.1%	100%	92.6%	110%	105%	96.5%	95.2%	89.1%	101%	93.5%	100%	107%	93%	94%
O=Cc1cc2ccccc2nc1Oc1ccc(C(F)(F)F)cc1	85.3%	76.9%	94.9%	80.9%	98.8%	52.8%	85.4%	98.4%	101%	83.6%	98.4%	59%	96%	75.7%	91.9%	83.4%	82.9%	97.8%	107%	99.8%
COc1cc(/C=N/NC(=O)c2cnn3c2NC(c2ccccc2)C3)ccc1Oc1ccccc1 (stereo not given)	43.8%	54.1%	30.8%	22.3%	7.15% (active)	26.1%	13.8%	25.5%	25.5%	24.9%	30.2%	16.8%	27.4%	44.3%	29.3%	45.2%	0.968% (active)	9.71% (active)	41.6%	18.2%
C=C(C)[C@@H]1CC[C@]2(C(=O)N3CCN(C)CC3)CC[C@]3(C)[C@H](CC[C@@H]4[C@@]5(C)C/C(=C/c6ccncc6)C(=O)C(C)(C)[C@@H]5CC[C@]43C)[C@@H]12	74.4%	61.9%	85.4%	85.1%	37.2%	39.7%	47.6%	40.4%	65%	53.7%	72.7%	21%	62%	74.3%	49.4%	62.3%	75.2%	73.4%	56.9%	68.5%
O=C(Nc1ccccc1C(=O)N/N=C(\c1ccccc1)c1ccccn1)c1ccc(F)cc1	28.2%	27.4%	25.9%	12.6%	6.06% (active)	69.1%	22.7%	15.6%	-8.12% (active)	10.6%	23.5%	12.8%	35.6%	36.6%	37.2%	19.2%	20.9%	9.35% (active)	2.87% (active)	-23.3% (active)
CC(Sc1nc2ccccc2c(=O)n1CCc1ccc(S(N)(=O)=O)cc1)C(=O)Nc1ccc(Cl)cc1 (stereo not given)	79.5%	76.6%	73.4%	84.4%	94.7%	107%	56.3%	69.6%	80.2%	106%	99.4%	60.4%	89.7%	82.6%	72.4%	74.7%	83.8%	90.8%	90.2%	105%
CCCCCN1C=C/C(=C\C(=O)N(C)c2ccccc2Br)c2ccccc21	77.8%	89.8%	108%	95.3%	101%	94.7%	78.2%	90.9%	94.1%	105%	109%	74.6%	91%	97.6%	101%	96.4%	95.1%	99.6%	93%	104%
CC1(C)CC(=O)C2=C(C1)N(c1ccc(F)cc1F)C(N)=C(C#N)C2c1cc(Br)ccc1F (stereo not given)	86.7%	103%	95.4%	89.9%	95%	119%	80.7%	79.3%	98.6%	118%	95.4%	87.6%	99%	96.4%	103%	103%	105%	87.8%	101%	85.1%
